In PubChem BioAssay (NCI):
This is part of a sample that, as a whole, favours compounds with a hit. Of some 79,000 tested, about 15% had one in any assay. Active and inactive are the calls of the source. No stated cut-off is given here; in the data, active means growth inhibition above about 70%; inactive means the rest.

Experiments:
[1] = NCI Yeast Anticancer Drug Screen. Data for the rad52 strain (AID 147);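 further: 0% = growth of vehicle-treated control cultures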; settings: S. cerevisiae rad52 mutant growth inhibition, stronger effect = higher value
How it was run: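 Measured: yeast growth inhibition. System: strain with a defined DNA damage repair alteration. Reference: vehicle-treated control cultures.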

[2] = NCI Yeast Anticancer Drug Screen. Data for the wt1 strain (AID 149);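 further: 0% = growth of vehicle-treated wt1 cultures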; settings: S. cerevisiae wt1 strain (SPY 50644) growth inhibition, stronger effect = higher value
How it was run: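 wt1 strain grown with compound or vehicle; inhibition taken from the growth difference.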

[3] = NCI Yeast Anticancer Drug Screen. Data for the mgt1 strain (AID 153); settings: S. cerevisiae mgt1 mutant growth inhibition, stronger effect = higher value
How it was run: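 After exposure of the mgt1 yeast mutant to compound, growth was measured and reported as inhibition compared with vehicle controls.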

[4] = NCI Yeast Anticancer Drug Screen. Data for the rad50 strain (AID 155);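 further: 0% = growth of vehicle-only cultures of the same strain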; settings: S. cerevisiae rad50 strain growth inhibition, stronger effect = higher value
How it was run: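 DNA repair mutant yeast, compound exposure, growth read-out; inhibition is taken relative to vehicle.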

[5] = NCI Yeast Anticancer Drug Screen. Data for the rad14 strain (AID 159);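 further: 0% = growth of vehicle-treated control cultures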; settings: S. cerevisiae rad14 strain growth inhibition, stronger effect = higher value
How it was run: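 DNA repair-defective yeast, compound-exposed; % growth inhibition derived by comparison with vehicle-treated controls.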

[6] = NCI Yeast Anticancer Drug Screen. Data for the sgs1 mgt1 strain (AID 161);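 further: 0% = growth of cultures given vehicle only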; settings: S. cerevisiae sgs1 mgt1 strain, stronger effect = higher value
How it was run: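 Genetically altered yeast, compound exposure, growth inhibition relative to vehicle.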

[7] = NCI Yeast Anticancer Drug Screen. Data for the CLN2oe strain (AID 163);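 further: 0% = growth of vehicle-only control cultures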; settings: S. cerevisiae CLN2oe strain, stronger effect = higher value
How it was run: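 Here, growth inhibition in a cell-cycle-altered yeast strain after compound exposure was quantified against vehicle control growth.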

[8] = NCI Yeast Anticancer Drug Screen. Data for the cln2 rad14 strain (AID 165);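 further: 0% = growth equal to vehicle treated cultures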; settings: S. cerevisiae cln2 rad14 strain, stronger effect = higher value
How it was run: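 Growth of compound-exposed yeast (cln2 rad14 genotype) measured and expressed as inhibition relative to vehicle.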

[9] = NCI Yeast Anticancer Drug Screen. Data for the bub3 strain (AID 167); settings: S. cerevisiae bub3 mutant strain, stronger effect = higher value
How it was run: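 In this screen, a yeast mutant lacking normal mitotic checkpoint function is challenged with compound. Relative growth versus vehicle gives the inhibition value.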

[10] = NCI Yeast Anticancer Drug Screen. Data for the wt2 strain (AID 169);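 further: 0% = growth of vehicle-treated yeast cultures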; settings: S. cerevisiae wt2 strain growth inhibition, stronger effect = higher value
How it was run: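 Genetically defined yeast strains from a DNA-repair/cell-cycle panel were used. Compound-exposed yeast growth was measured, and the inhibition was calculated relative to vehicle treatment.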

[11] = NCI Yeast Anticancer Drug Screen. Data for the mlh1 strain (AID 171);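 further: 0% = growth of vehicle-treated control cultures of the same strain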; settings: S. cerevisiae mlh1 strain growth inhibition, stronger effect = higher value
How it was run: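 Here the genetically defined yeast mutant is grown with each compound, and the extent to which its growth falls below that of vehicle-exposed cells is reported.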

[12] = NCI Yeast Anticancer Drug Screen. Data for the sgs1 strain (AID 173);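 further: 0% = growth of vehicle-only control cultures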; settings: S. cerevisiae sgs1 mutant, stronger effect = higher value
How it was run: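 Relative growth inhibition, referenced to vehicle, was determined in a yeast strain with a defined alteration affecting DNA damage repair or cell cycle control after compound exposure.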

[13] = NCI Yeast Anticancer Drug Screen. Data for the mlh1 rad18 strain (AID 175); settings: S. cerevisiae mlh1 rad18 strain growth inhibition, stronger effect = higher value
How it was run: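 In this whole-cell yeast screen, a strain with altered DNA damage repair is challenged with compound, and its growth is measured against matched vehicle-treated controls.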

[14] = NCI Yeast Anticancer Drug Screen. Data for the rad18 strain (AID 177); settings: S. cerevisiae rad18 mutant growth inhibition, stronger effect = higher value
How it was run: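 Screen uses a yeast strain with a defined lesion in DNA damage repair; compound effect is read as loss of growth compared to untreated vehicle cultures.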

[15] = NCI Yeast Anticancer Drug Screen. Data for the mec2-1 strain (AID 157); settings: S. cerevisiae mec2-1 strain, stronger effect = higher value
How it was run: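 Test agents were screened against the mec2-1 yeast strain, with defined DNA repair or cell cycle alteration. Growth was scored as inhibition against vehicle-only controls.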

[16] = at 5.0 µM (retest, dose inferred, filed as 0.5)
[17] = at 50.0 µM (retest, dose inferred, filed as 5.0)

Measured: growth inhibition

O=C1NC(c2cccc(OCc3ccccc3)c2)Nc2ccccc21 (stereo not drawn)
inactive: [1]; at 1.2 µM 16% | [1]; at 3.7 µM 20% | [1]; at 11.0 µM 19% | [1]; at 33.0 µM 14% | [1]; at 100.0 µM 6% | [2]; at 1.2 µM -10% | [2]; at 3.7 µM -20% | [2]; at 11.0 µM -22% | [2]; at 33.0 µM -26% | [2]; at 100.0 µM -5% | [3]; at 1.2 µM -7% | [3]; at 3.7 µM -19% | [3]; at 11.0 µM -35% | [3]; at 33.0 µM -22% | [3]; at 100.0 µM -51% | [4]; at 1.2 µM 12% | [4]; at 3.7 µM 12% | [4]; [16] 49% | [4]; at 11.0 µM 8% | [4]; at 33.0 µM 6% | [4]; at 100.0 µM -9% | [5]; at 1.2 µM -6% | [5]; at 3.7 µM -14% | [5]; at 11.0 µM -11% | [5]; at 33.0 µM -19% | [5]; at 100.0 µM -17% | [6]; [16] 5% | [6]; [17] 35% | [6]; at 50.0 µM 63.9% | [7]; at 1.2 µM -4% | [7]; at 3.7 µM -9% | [7]; at 11.0 µM -5% | [7]; at 33.0 µM -7% | [7]; at 100.0 µM 1% | [8]; [16] 35% | [8]; [17] 38% | [8]; at 50.0 µM 32.5% | [9]; at 1.2 µM 6% | [9]; at 3.7 µM 14% | [9]; [16] 20% | [9]; at 11.0 µM 8% | [9]; at 33.0 µM 4% | [9]; [17] 32% | [9]; at 50.0 µM 67.8% | [9]; at 100.0 µM 1% | [10]; at 1.2 µM -5% | [10]; at 3.7 µM -11% | [10]; at 11.0 µM -7% | [10]; at 33.0 µM -14% | [10]; at 100.0 µM 3% | [11]; at 1.2 µM 1% | [11]; at 3.7 µM 1% | [11]; at 11.0 µM 5% | [11]; at 33.0 µM -4% | [11]; at 100.0 µM -14% | [12]; at 1.2 µM 2% | [12]; at 3.7 µM 0% | [12]; at 11.0 µM -7% | [12]; at 33.0 µM -6% | [12]; at 100.0 µM -14% | [13]; [16] 36% | [13]; at 50.0 µM 65.2% | [14]; at 1.2 µM -6% | [14]; at 3.7 µM -18% | [14]; at 11.0 µM -26% | [14]; at 33.0 µM -21% | [14]; at 100.0 µM -37%
active: [4]; [17] 81% | [4]; at 50.0 µM 84.3% | [13]; [17] 71%

c1ccc(-c2cc(C3CO3)c3ccccc3n2)cc1 (stereo not drawn)
inactive: [1]; at 1.2 µM -1% | [1]; at 3.7 µM 5% | [1]; at 11.0 µM 19% | [2]; at 1.2 µM -1% | [2]; at 3.7 µM -3% | [2]; at 11.0 µM -5% | [2]; at 33.0 µM 2% | [3]; at 1.2 µM -2% | [3]; at 3.7 µM -4% | [3]; at 11.0 µM 1% | [3]; at 33.0 µM 69% | [4]; at 1.2 µM -4% | [4]; at 3.7 µM 1% | [4]; [16] -14% | [4]; at 11.0 µM -4% | [4]; at 33.0 µM 36% | [4]; [17] 15% | [15]; at 1.2 µM -3% | [15]; at 3.7 µM -1% | [15]; [16] -28% | [15]; at 11.0 µM -4% | [15]; at 33.0 µM 7% | [15]; [17] 35% | [5]; at 1.2 µM -4% | [5]; at 3.7 µM -4% | [5]; at 11.0 µM 1% | [5]; at 33.0 µM 25% | [6]; [16] -1% | [7]; at 1.2 µM -7% | [7]; at 3.7 µM -11% | [7]; at 11.0 µM -11% | [7]; at 33.0 µM 4% | [8]; [16] -29% | [8]; [17] 28% | [8]; at 50.0 µM 66.5% | [9]; at 1.2 µM 2% | [9]; at 3.7 µM -1% | [9]; [16] 8% | [9]; at 11.0 µM 10% | [9]; at 33.0 µM 41% | [9]; [17] 31% | [10]; at 1.2 µM -1% | [10]; at 3.7 µM 1% | [10]; at 11.0 µM 12% | [11]; at 1.2 µM -1% | [11]; at 3.7 µM -1% | [11]; at 11.0 µM 6% | [12]; at 1.2 µM 0% | [12]; at 3.7 µM 1% | [12]; at 11.0 µM 19% | [13]; [16] -17% | [13]; [17] 69% | [14]; at 1.2 µM 2% | [14]; at 3.7 µM 11% | [14]; at 11.0 µM 53%
active: [1]; at 33.0 µM 70% | [1]; at 100.0 µM 98% | [2]; at 100.0 µM 96% | [3]; at 100.0 µM 99% | [4]; at 50.0 µM 90.7% | [4]; at 100.0 µM 98% | [15]; at 50.0 µM 74.5% | [15]; at 100.0 µM 98% | [5]; at 100.0 µM 97% | [6]; [17] 80% | [6]; at 50.0 µM 95.5% | [7]; at 100.0 µM 97% | [9]; at 50.0 µM 93.2% | [9]; at 100.0 µM 99% | [10]; at 33.0 µM 77% | [10]; at 100.0 µM 99% | [11]; at 33.0 µM 73% | [11]; at 100.0 µM 99% | [12]; at 33.0 µM 80% | [12]; at 100.0 µM 98% | [13]; at 50.0 µM 95.8% | [14]; at 33.0 µM 89% | [14]; at 100.0 µM 97%
